An excerpt weighted towards active compounds, which were near 11% of everything screened.
PNC inhibitor – blocks assembly of the perinucleolar compartment; PC3M PTB-GFP, PNC prevalence imaging, 16 h; active compounds read low; activity change (PNC), negative = inhibition, % at 10 µM; 140,000 tested, 3.1% active; AID 2417;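 active = readout at or below -70, meaning at least 70% loss of cells showing the perinucleolar compartment, a nuclear body marking cancer cells; inconclusive = readout between -30 and a set limit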;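 note: plate controls were DMSO wells for no effect and camptothecin positive control wells for full effect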
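Read-out is percentage of cells bearing a perinucleolar compartment, from automated 20x imaging of fixed, Hoechst-stained PC3M PTB-GFP cells. Cells were seeded 4 h, then exposed 16 h to compound (23 nl of library stock) in duplicate plates.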
HPGD inh – blocks human HPGD enzyme activity; P15428; Potency, µM, for inactives: at the top dose activity change, negative = inhibition, most hits filed as inhibitors; purified HPGD, NADH fluorescence kinetic, PGE2 substrate; 150,000 tested, 4.3% active; note: potency is the fitted concentration of half-maximal effect
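20 nM HPGD preincubated 15 min at room temperature with compound in 50 mM Tris-HCl pH 8, 0.01% Tween 20. Started with 1 mM NAD+ and 30 uM prostaglandin E2; NADH fluorescence (360/450 nm) read 5 times over 30-s intervals, last minus first.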
IMPase cell inh – membrane-permeable compound that blocks inositol monophosphatase. P97697. inhibition (IP1 accumulation), % at 46.1 µM. CHO-M1 cells, IP1 accumulation, HTRF TR-FRET ratio. 120,000 tested, under 10 active; active = well fitted curve in the direction sought with a large enough effect in the signal ratio, not every such curve was filed as active; inconclusive = small, poorly fitted or top-dose-only effect, or a change in a side signal; inactive = no such curve, though single readings can be large or run the other way; the % refers to the signal ratio;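 note: cells stimulated with carbachol in lithium chloride buffer; plate controls were DMSO basal wells for no effect and reference inhibitor wells for full effect; higher means more IMPase inhibition seen as more IP1 and lower FRET ratio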
Target sequence (P97697 whole entry, looked up): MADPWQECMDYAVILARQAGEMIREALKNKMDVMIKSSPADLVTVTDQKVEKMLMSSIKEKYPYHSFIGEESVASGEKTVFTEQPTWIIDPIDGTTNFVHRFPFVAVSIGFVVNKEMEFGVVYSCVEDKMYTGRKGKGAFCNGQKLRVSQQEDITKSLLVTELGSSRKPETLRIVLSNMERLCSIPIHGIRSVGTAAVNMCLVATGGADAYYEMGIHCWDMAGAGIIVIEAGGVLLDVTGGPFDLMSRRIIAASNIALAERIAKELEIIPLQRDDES
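In this qHTS, compounds (final up to 46 uM) act on CHO-M1 cells that are then activated through the M1 receptor with carbachol, in pH 7.4 buffer containing 50 mM LiCl, for 30 min. IP1 accumulation is quantified by the IP-One immunoassay.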
ALDH1A1 inh – inhibitors of human aldehyde dehydrogenase 1A1. 220,000 tested, 7.3% active. Potency, µM (titrated, usually from 75.3 µM), for inactives: at the top dose activity, negative = inhibition, most hits filed as inhibitors. P00352. Purified ALDH1A1, NADH fluorescence, propionaldehyde substrate;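 note: potency is the fitted concentration of half-maximal effect; plate controls were no enzyme wells and a reference inhibitor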
Target sequence (P00352 whole entry, looked up): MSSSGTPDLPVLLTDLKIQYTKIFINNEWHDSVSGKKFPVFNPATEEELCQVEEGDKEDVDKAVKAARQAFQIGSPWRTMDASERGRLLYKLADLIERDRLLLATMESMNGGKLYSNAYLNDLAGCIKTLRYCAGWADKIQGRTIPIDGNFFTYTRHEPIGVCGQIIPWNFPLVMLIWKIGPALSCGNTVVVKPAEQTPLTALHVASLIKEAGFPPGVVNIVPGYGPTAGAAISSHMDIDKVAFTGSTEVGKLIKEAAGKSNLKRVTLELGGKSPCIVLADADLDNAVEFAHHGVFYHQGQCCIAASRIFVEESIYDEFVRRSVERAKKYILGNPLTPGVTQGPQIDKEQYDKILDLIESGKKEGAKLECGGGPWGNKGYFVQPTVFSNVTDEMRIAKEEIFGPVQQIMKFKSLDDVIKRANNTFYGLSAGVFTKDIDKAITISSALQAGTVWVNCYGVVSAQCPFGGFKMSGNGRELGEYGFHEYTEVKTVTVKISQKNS
IMPase Li cell – membrane-permeable IMPase blocker, potentiated with lithium; CHO-M1 cells, IP1 TR-FRET (IP-One), carbachol + lithium; Potency, µM (highest dose often 59.4 µM), without a hit: at the highest dose activity, negative = IMPase inhibition, usual class: inhibitors; AID 1457; 210,000 tested, 0.35% active; active = well fitted inhibition curve with a large enough effect; inconclusive = small, poorly fitted or top-dose-only effect; inactive = no such curve, though single readings can be large or run the other way;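 note: IP1 builds up when IMPase is blocked and the TR-FRET signal falls; potency is the fitted concentration of half-maximal effect; plate controls were basal vehicle for no effect and high inhibitor control for full effect; nearly all actives have a fitted effect of over 50% in size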
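Test compounds were applied to CHO-M1 cells previously cultured for 16–30 h at 2000 per well. A small lithium amount accompanied them; after 30 min at 37C, IP1 was quantified by TR-FRET.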
Starred values were filed as active, the others as inactive; u = inconclusive; x = no result shown; [ ] = remark or other dose. Unless noted, calls come from the whole dose curve; as a rule, active = well fitted inhibition curve with a large enough effect (not every such curve was filed as active); inconclusive = small, poorly fitted or top-dose-only effect, or another doubt; inactive = no such curve, though single readings can be large or run the other way. Unless noted, % is set by controls: 0 for no effect and ±100 for the full control effect.

SMILES | PNC inhibitor | HPGD inh | IMPase cell inh | ALDH1A1 inh | IMPase Li cell
O=C(CN1C(=O)COc2ccccc21)N(Cc1ccccc1)Cc1ccccn1 | u | -12% | -1 | u | -8%[38.3 µM]
CC(C)=CCCC1=CC[C@H](C(=O)O)[C@H](C(=O)O)C1 | x | 2% | x | 3% | 4%
COc1ccc2c(c1)OCC(Cc1ccc(OC)c(O)c1)C2=O (configuration not stated) | x | u | x | -13% | 3%
CC[C@H](/C=C/[C@@H](C)[C@H]1CC[C@H]2C3CC=C4C[C@@H](O)CC[C@]4(C)C3CC[C@]12C)C(C)C (some centres not stated) | x | -3% | 0 | 11% | 1%
CN(C)S(=O)(=O)c1ccc(C(=O)N2CCOCC2)cc1 | -11 | -8% | -13 | 7% | 4%[38.3 µM]
CCCOc1ccc(CC(=O)NNC(=S)Nc2ccccc2)cc1Br | 0 | u | 1 | 18µM* | -1%
CCC(=O)Nc1ccccc1C(=O)OCc1ccc(C(=O)c2ccccc2)cc1 | 4 | 14µM* | 5 | u | 10%[38.3 µM]
Cc1cnc(CNc2ncncc2-c2ccccc2C(F)(F)F)cn1 | x | u | x | u | 1%
CCN[C@@H]1CN(CCCOC)S(=O)(=O)c2sc(S(N)(=O)=O)cc21 | x | 1% | -3[20.6 µM] | -8%[20.9 µM] | 5%
Nc1c(S(=O)(=O)O)cc(Nc2ccc(Nc3nc(Cl)nc(Nc4ccc(S(=O)(=O)O)cc4)n3)c(S(=O)(=O)O)c2)c2c1C(=O)c1ccccc1C2=O | x | 16µM* | u | -10% | 30%
COc1cc2oc(=O)c3c(c2cc1OCC(=O)c1c(C)n(C)c2ccccc12)CCCC3 | u | u | x | u | 10µM*
CCOC(=O)C(C)C(C)=O (configuration not stated) | x | 0% | x | 6% | -10%
CC1(C)C(=O)Nc2ccccc2N1C(=O)COC(=O)C1CCCCC1 | -6 | 2% | 6 | u | 19%[38.3 µM]
COc1ccc(-c2nc(-c3ccccc3)c(NC(C)C)o2)cc1 | x | -10% | x | 9% | 9%
COc1ccc(C(=O)N2CC3(CC(c4cccc([N+](=O)[O-])c4)=NO3)C[C@H]2C(=O)NCC(N)=O)cc1 (some centres not stated) | 83 | u | 18 | 11µM* | -1%[38.3 µM]
CCn1c(O)c(C=Nc2ccccc2)oc1=S | -94* | 16µM* | -2 | 20µM* | 9%[38.3 µM]
COc1ccc(C2C(C#N)=C(N)OC(C(C)(C)C)=C2C#N)cc1OC (configuration not stated) | u | u | 1 | u | -7%[38.3 µM]
O=S(=O)(c1ccc(Br)cc1)N1CCN(S(=O)(=O)c2ccc(Br)cc2)CC1 | x | 1% | x | -2%[13.5 µM] | 0%
Fc1cccc(/C=C2\CCCC3=C2NC(=S)NC3c2cccc(F)c2)c1 (configuration not stated) | x | x | x | 0.79µM* | x
CCC(C(=O)Nc1sc(C(N)=O)c(C)c1C(=O)OC)c1ccccc1 (configuration not stated) | x | x | x | 13µM* | 0%
CCN(CC)S(=O)(=O)c1ccc(C(=O)NCc2n[nH]c(=S)n2Cc2ccccc2)cc1 | -23 | -10% | 4 | 2.5µM* | 8%[38.3 µM]
CCOc1ccc(Cl)cc1/C=N/NC(=O)c1ccccc1 | -7 | -20% | x | -1% | 2%
CC(C)(C)C1CCC(=NNC(=O)c2cc3c(s2)CCCC3)CC1 (configuration not stated) | 28 | -16% | -6 | 4µM* | -8%
CCOc1ccc(NC(=O)c2c(OC)cccc2OC)cc1 | x | x | x | -3% | -8%
O=C(CSc1nc2ccccc2s1)N1CCOCC1 | 16 | -28% | -8 | u | 7%
SMILES | PNC inhibitor | HPGD inh | IMPase cell inh | ALDH1A1 inh | IMPase Li cell
Cc1ccc(C(=O)Nc2ccccc2C(=O)O)cc1S(=O)(=O)N1CCCCCC1 | x | x | 0 | x | x
Cc1ccc(-c2noc(C3CCCN(C(=O)c4ccccc4)C3)n2)o1 (configuration not stated) | 4 | 0% | u | 14µM* | 7%[38.3 µM]
O=C(NCc1cc(F)cc2c1OCCO2)[C@H]1C[C@@H]1[C@H](NP(=O)(c1ccccc1)c1ccccc1)c1ccccc1 | x | -19% | x | -14% | 0%
C/C(=N\NC(=O)c1ccncc1)C12CC3CC(CC(C3)C1)C2 | -118* | -9% | x | u | -4%
Cc1ccc(S(=O)(=O)NC(=O)CSc2nc3ccccc3s2)cc1 | 18 | -12% | -5 | -2% | 3%[38.3 µM]
COc1ccccc1C(C)NC(=O)c1ccc(C)o1 (configuration not stated) | 35 | -23% | 5 | 12% | 2%[38.3 µM]
O=C1C2C(C(=O)N1Cc1ccco1)C1C=CC2C12CC2 (configuration not stated) | u | -7% | 10 | 13µM* | 4%[38.3 µM]
O=C(CN1CCN(S(=O)(=O)c2ccc(Cl)cc2)CC1)Nc1ccc2c(c1)OCCO2 | 2 | -1% | 5 | u | 0%[38.3 µM]
O=S(=O)(c1cccc2c(S(=O)(=O)N3CCCC3)cccc12)N1CCCC1 | -129* | 0% | 5 | 1% | 12%[38.3 µM]
Cc1ccc(-c2nc3ccccc3[nH]2)cc1NC(=O)/C=C/c1ccco1 | 55 | -19% | 6 | 13µM* | 3%[38.3 µM]
COC1C=CO[C@@]2(C)Oc3c(C)c(O)c4c(O)c(c5c(nc6cc(C)ccn65)c4c3C2=O)NC(=O)/C(C)=C\C=CC(C)C(O)[C@@H](C)C(O)C(C)[C@@H](OC(C)=O)C1C (some centres not stated) | x | -13% | x | -6% | 19%
CC[C@@H](c1ccccc1)n1c(=O)n2n(c1=O)[C@H]1[C@H](O)[C@H]3O[C@@H]3/C(=N/OC/C=C(\C)CCC=C(C)C)[C@@H]1CC2 | x | x | x | -3%[13.5 µM] | x
COc1ccc(C(CNC(=O)Cc2ccccc2F)N2CCCCC2)cc1 (configuration not stated) | x | x | x | -7% | 17%
Cc1cc(C)cc(Oc2nc(-c3ccccc3)cc(C)c2S(C)(=O)=O)c1 | -112* | u | -1 | 14µM* | 39%[38.3 µM]
Cc1cc(=O)oc(C)c1C(=O)OCC(=O)c1ccccc1 | -8 | u | -11 | 16µM* | -9%[38.3 µM]
COc1cccc(CSCC(=O)O)c1 | x | -1% | x | -2%[13.5 µM] | 1%
O=C(CCNc1cccc(Cl)c1)c1ccco1 | 5 | -7% | -5 | 7.1µM* | 3%[38.3 µM]
CC(C)C(NC(=O)CSCc1ccc([N+](=O)[O-])cc1)C(C)C | 13 | 10µM* | x | -10% | 7%
CCCn1c(-c2ccc(F)cc2)nc2c(NCCCN3CCCCC3C)nc(C)nc21 (configuration not stated) | x | -26% | x | u | 3%
CCOC(=O)C1(C)/C(=N/Nc2ccccc2)C(=O)C(=O)N1c1ccccc1 (configuration not stated) | -8 | -15% | 1 | u | 28%[38.3 µM]
CS(=O)(=O)N1CCC2(CCN(Cc3ccncc3)CC2)CC1 | x | -18% | x | -2% | -14%
CCN(CC)C(=O)c1cc(Cl)ccn1 | x | x | x | 32µM* | 13%
Cc1ccc2cc3cc(C(=O)N4CC(C)CC(C)C4)oc3nc2c1 (configuration not stated) | u | 16µM* | 3 | 25µM* | 10%
Cn1c(=NC(=O)COc2ccccc2)sc2ccccc21 | x | x | x | -6% | 13µM*
CCOc1ccc(-c2cc(C(=O)N/N=C/c3ccc(O)c(OC)c3)[nH]n2)cc1 | x | -14% | x | u | x
O=C(CCl)Nc1ccccc1C(=O)c1ccccc1 | x | x | x | 25µM* | -9%
COc1cccc(CN(CC(=O)NC2CCCC2)C(=O)Cn2nnc(-c3cccs3)n2)c1 | 10 | -9% | 10 | -12% | 0%
CCOC(=O)COc1ccc2nsnc2c1Cl | 20 | u | u | u | -14%[38.3 µM]

Screens deposited in PubChem by National Center for Advancing Translational Sciences (NCATS).
